# This is a sample that favours compounds with a hit; in the whole collection about 5.1% have one here.
# NR3A LBD binder: NR3A (human) ligand-binding domain modulation; NR3A LBD differential scanning fluorimetry, Tm shift; 0% = protein alone, 100% = glycine-bound protein; Tm shift relative to glycine control, % at 25 µM; hit rate 2.5% among 340,000; AID 1259313;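 active = melting temperature shift of at least 10% of the positive control shift, at one fixed dose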
# CRFR2-BP ag: agonists of human CRF-binding protein/CRF-R2 receptor complex; AID 588473; HEK293 CRF-R2/CRF-BP, calcium dye fluorescence (FLIPR); percent of saturating CRF peptide response; hit rate 0.46% among 350,000; activation, % at 13.2 µM;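 active = activation of at least 50%, plus an integration ratio under a set limit after plate pattern correction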;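 note: plate controls were neutral control wells without compound for no effect and CRF at EC100 for full effect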
# ANO1 block: inhibitors of mouse TMEM16A calcium-activated chloride channel; normalized B-score (activity score, 25-100; higher = stronger inhibition) at 10 µM; HEK293 TMEM16A/YFP iodide influx fluorescence, ionomycin; hit rate 1.2% among 310,000; Q8BHY3;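 active = ratio plate-corrected score three or more library SD toward inhibition, starting fluorescence score within five deviations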;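 note: score derived from kinetic fluorescence span divided by baseline fluorescence per well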
# CRFBP-R2 block: antagonists of CRF-binding protein/CRF-R2 receptor complex | HEK293 CRF-R2/CRF-BP, CRF-induced calcium fluorescence | inhibition, % at 11.8 µM | hit rate 0.59% among 350,000 | AID 588475;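 active = inhibition of the ligand-induced calcium signal above about 50% at the single tested concentration, limit read from the data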
# MPTP inh: blocks calcium-induced mitochondrial swelling; isolated mouse mitochondria, Ca2+ swelling absorbance, 30 min; inhibition, % at 10 µM; hit rate 1.4% among 360,000; AID 602449;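 active = inhibition of 50% or more, scaled per plate between neutral and stimulator controls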;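 note: 0% = DMSO wells given calcium and 100% = 1 mM EGTA wells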
# ANO1 activ: activators or potentiators of mouse TMEM16A chloride channel; B-score at 10 µM; hit rate 0.3% among 340,000; HEK293 TMEM16A/YFP-H148Q/I152L, iodide quench fluorescence; active compounds read low; Q8BHY3;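 active = fluorescence-ratio B-score plate-corrected deviation score at least 3 library SD below zero, with starting fluorescence score within 5 deviations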;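 note: channel opened by trigger with iodide after compound preincubation; score built on the fluorescence ratio of max minus min over baseline; more negative score means more quench and so TMEM16A activation or potentiation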
# Rh123 counter: membrane potential counter-screen of mitochondrial pore inhibitors; isolated mitochondria, Rhodamine 123 fluorescence; hit rate 78% among 5,000; shares compounds with MPTP inh; inhibition, % at 10 µM; in the data active = inhibition above about 22%;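 note: 0% = DMSO vehicle and 100% = positive control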
# MPTP abs DR: MPTP inhibition, dose response swelling confirmation; shares compounds with MPTP inh; isolated mitochondria swelling, absorbance; IC50, µM; hit rate 58% among 780; in the data active = IC50 below about 20 µM
# MPTP cs DR: active in counter-screen for permeability transition pore inhibitors | shares compounds with MPTP inh | isolated mitochondria counterscreen, fluorescence read-out | hit rate 49% among 780 | AID 651564 | IC50, µM; in the data active = IC50 below about 80 µM
# Starred values were filed as active, the others as inactive; i = inactive; / = not tested or not shown; ! = not confirmed by another sample.
SMILES,NR3A LBD binder,CRFR2-BP ag,ANO1 block,CRFBP-R2 block,MPTP inh,ANO1 activ,Rh123 counter,others
CCOC(=O)N1CCN(C(=O)c2c[nH]c3ccc(S(=O)(=O)N(C)c4ccccc4C)cc3c2=O)CC1,-5,0,i,26,-1,i,/,
C/C(=N\OC(=O)Nc1ccc(Cl)cc1)c1ncc(C(F)(F)F)cc1N1CCOCC1,3,1,i,-3,99*,i,94*,
O=C(O)[C@@H]1CCCN1C(=O)CCc1c[nH]c2ccccc12,0,-2,i,16,1,i,/,
COC(=O)c1ccc2nc(-c3ccco3)c(Cc3ccc(OC)cc3C)n2c1,/,/,/,/,-2,/,/,
O=[N+]([O-])c1ccc(O)c(Nc2ncnc3ccc(Br)cc23)c1,2,52*,100*,66*,102*,i,85*,
COc1ccc(NC(=O)COc2ccc(N(C)S(=O)(=O)c3ccc(Cl)cc3)cc2)cc1OC,-6,1,i,6,76*,i,90*,
Cc1ccc(-c2cc(-c3n[nH]c(=S)o3)c3ccccc3n2)cc1,-6,-2,i,43,94*,i,64*,
CCOC(=O)C1=NNC2C(=O)N(Cc3ccccc3)C(=O)C12 (stereo unspecified),1,-1,i,17,0,i,/,
COc1ccc(/C=C/C(=O)Nc2nc(C)c(C(=O)N(C)C)s2)cc1,-3,0,i,14,0,i,/,
CC1(C)CC(=O)C2=C(C1)NC1=C(C(=O)c3ccccc31)C2c1cc([N+](=O)[O-])ccc1O (stereo unspecified),0,-3,i,-11,94*,i,57*,
Cc1ccc(-c2c(C(=O)N/N=C/c3ccc(OC(C)C)cc3)nnn2-c2nonc2N)cc1,8,2,i,-76,-2,i,/,
Cc1cc([N+](=O)[O-])ccc1NC(=S)NC1CCCC1,2,12,i,1,67*,i,97*,
CC(=O)N1N=C(C)CC1c1ccc(O)cc1 (stereo unspecified),-1,1,i,-7,1,i,/,
CCCCOc1ccc(CONS(=O)(=O)c2ccc(NC(C)=O)cc2)cc1Cl,28*,-1,i,-20,94*,i,73*,
O=S(=O)(c1ccc2c(c1)C(O)c1ccccc1CC2)C(F)(F)F (stereo unspecified),-19,3,/,-6,90*,i,92*,
O=C(CN1CCN(Cc2ccc(Cl)cc2)C1=O)NCCCN1CCN(c2ccc(F)cc2)CC1,0,2,i,4,69*,i,16,MPTP abs DR=11*;MPTP cs DR=12*
CON(C)C(=O)/C=C/c1ccc([B-](F)(F)F)cc1,1,-4,/,5,-1,/,/,
CCCN1C2CCCC1CC(NC(=O)c1ccc(C(C)(C)C)cc1)C2 (stereo unspecified),-1,-2,i,2,1,i,/,
O=C(COc1ccccc1)N1CCc2ccccc21,-1,0,i,11,1,i,/,
COc1ccccc1CCNC(=O)C(=O)NCC1OCCN1S(=O)(=O)c1ccc(F)cc1 (stereo unspecified),3,-1,i,3,0,i,/,
Cc1ccc(S(=O)(=O)Nc2nc3ccccc3nc2Nc2cccc(S(=O)(=O)N3CCCC3)c2)cc1,10,14,i,26,82*,i,41*,
CN(c1ccccc1)S(=O)(=O)c1cccc(NC(=O)CSc2nncs2)c1,-4,1,i,16,5,i,/,
CNC(=O)c1cc(C(=O)c2ccc(Cl)cc2)c(Br)[nH]1,-1,-1,i,15,0,i,/,
O=C(C[n+]1ccccc1)N/N=C/c1cc(Br)ccc1O,-2,0,i,-2,-2,i,/,
O=C(CSc1nnc(CNC(=O)c2cccs2)o1)c1ccc(Cl)cc1,-2,-2,i,-3,77*,i,30*,
SMILES,NR3A LBD binder,CRFR2-BP ag,ANO1 block,CRFBP-R2 block,MPTP inh,ANO1 activ,Rh123 counter,others
CCOC(=O)C1=CCN(S(=O)(=O)c2ccc(F)cc2)C1c1cccc(F)c1 (stereo unspecified),/,/,/,/,0,/,/,
COc1ccc(-c2coc3c(C(=O)NCc4ccc(OC)c(OC)c4)cccc23)c(C)c1,/,/,/,/,98*,/,102*,
Cc1ccc(Cc2c(-c3cccc(Cl)c3)nc3ccc(Br)cn23)cc1,/,/,/,/,0,/,/,
Cc1[nH]nc(Nc2ccc(Br)cc2)c1[N+](=O)[O-],-2,-2,i,15,57*,i,72*,
CCCCCOc1ccc(Br)cc1/C(C)=N/NC1=NCCN1,2,0,i,-16,93*,i,24*,
CCC(C)NC(=O)c1cc(-c2ccccc2O)on1 (stereo unspecified),7,-1,i,19,53*,i,1,MPTP abs DR=i;MPTP cs DR=>80
CCCCCCCCCCCCCCCC[n+]1ccccc1,-7,0,/,28,53*!,i,107*,
O=C(c1ccc(S(=O)(=O)Nc2ccccc2F)cc1)N1CCN(c2ccccn2)CC1,0,-1,/,-2,1,i,/,
CCCOc1ccc(/C=C/C(=O)Nc2ccc([N+](=O)[O-])cc2)cc1,27*,0,i,-15,82*,i,86*,
O=C(Nc1ccccc1)Nc1ccc(Cl)nc1Cl,0,4,i,2,73*,i,88*,
Cc1ccc(-n2cc(CNCCc3ncc(C)[nH]3)c(-c3ccc(F)cc3)n2)cc1,-3,-1,i,-12,91*,i,-15,MPTP abs DR=4.2*;MPTP cs DR=57*
CCCS(=O)(=O)NC(=O)C1(C)CCN(C(=O)/C=C/c2ccccc2)C1 (stereo unspecified),/,/,/,/,1,/,/,
COc1cc(C)ccc1NC(=O)Cc1csc(NC(=O)Nc2ccccc2OC)n1,4,0,i,8,0,i,/,
CC1(c2ccccc2)CC(C)(C)N2C(=O)/C(=C3\SC(=S)NC3=O)c3cccc1c32 (stereo unspecified),-6,1,i,54*,102*,i,63*,
O=C(Nc1c(F)cc(F)cc1Br)c1cc(-c2ccc(O)cc2)on1,-8,11,i,-20,92*,i,23*,
CCn1c(SCC(=O)NC2CCCCC2)nnc1-c1ccco1,1,0,i,-11,0,i,/,
Cc1ccc(-c2nnc(SCC(=O)N(C)C)nc2-c2ccc(C)cc2)cc1,1,0,i,-5,73*,i,-1,MPTP abs DR=17*;MPTP cs DR=>80
Cc1nnc2ccc(Oc3ccc(-c4ccccc4)cc3)nn12,-5,0,i,-8,74*,i,66*,
COc1ccccc1Nc1nc(NCc2ccco2)c2ccccc2n1,1,-1,i,-6,71*,i,84*,

# Compound activity from PubChem BioAssay.
